Activity calls are given as the source filed them.
Tests used:
[1] = E. coli DRC41 culture turbidity changes, primary screen, E. coli filamentation inducer project, strain DRC41, OD650, 48 h (AID 1152);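 also: E. coli MC1000 strain DRC41 lacking acrAB efflux pump and sulA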; settings: E. coli DRC41 (acrAB sulA), higher = more signal, called active from +8 up or from −8 down
[2] = small-molecule binders of probe aLefty1, primary screen, biochemical, small-molecule microarray, 635/667 nm fluorescence (AID 1153); settings: higher = more signal;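 also: score merges spot fluorescence with signal-to-noise ratio from the scanned slide images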
[3] = PSAC antagonists in infected red cells, primary screen, cell-based, P. falciparum Indochina, OD700, 1 h (AID 1154); settings: P. falciparum Indochina infected RBC osmotic lysis, higher = more signal, called active from +8 up or from −8 down
[4] = PSAC antagonists in infected red cells, primary screen, cell-based, P. falciparum Indochina, OD700, 2 h (AID 1155);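 also: lysis reports solute entry through the parasite surface anion channel PSAC; channel blockers reduce lysis of infected cells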; settings: P. falciparum Indochina infected erythrocytes, osmotic lysis OD700; higher = more signal, called active from +8 up or from −8 down
[5] = osmotic lysis modulators in infected erythrocytes, primary screen, PSAC antagonist project, cell-based, P. falciparum Indochina, OD700, 3 h (AID 1156); settings: higher = more signal, called active from +8 up or from −8 down
[6] = PSAC antagonists in infected red cells, primary screen, cell-based, P. falciparum Indochina, OD700, 18 h (AID 1157); settings: P. falciparum Indochina infected erythrocytes, osmotic lysis OD700, 18 h; higher = more signal, called active from +8 up or from −8 down
[7] = modulators of S6 phosphorylation in cells, primary screen, cell-based, A549, cytoblot, luminescence, serum-stimulated (AID 1158); settings: A549 phospho-S6 cytoblot, 5 h, higher = more signal;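 also: serum-stimulated A549 lung adenocarcinoma cells; signal is phosphorylated S6 detected by cytoblot immunostaining with HRP secondary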
[8] = molecular target: NADPH oxidase 2 (Homo sapiens) (UniProt P04839); test: NOX2-dependent H2O2 signal modulators, primary screen, NOX inhibitor project, cell-based, HEK293-NOX2, PMA-stimulated, Amplex Red fluorescence (AID 1159); settings: 45 min, higher = more signal, called active from +8 up or from −8 down; also: test concentration not given here
NADPH oxidase 2 (Homo sapiens), sequence (P04839 whole entry, looked up): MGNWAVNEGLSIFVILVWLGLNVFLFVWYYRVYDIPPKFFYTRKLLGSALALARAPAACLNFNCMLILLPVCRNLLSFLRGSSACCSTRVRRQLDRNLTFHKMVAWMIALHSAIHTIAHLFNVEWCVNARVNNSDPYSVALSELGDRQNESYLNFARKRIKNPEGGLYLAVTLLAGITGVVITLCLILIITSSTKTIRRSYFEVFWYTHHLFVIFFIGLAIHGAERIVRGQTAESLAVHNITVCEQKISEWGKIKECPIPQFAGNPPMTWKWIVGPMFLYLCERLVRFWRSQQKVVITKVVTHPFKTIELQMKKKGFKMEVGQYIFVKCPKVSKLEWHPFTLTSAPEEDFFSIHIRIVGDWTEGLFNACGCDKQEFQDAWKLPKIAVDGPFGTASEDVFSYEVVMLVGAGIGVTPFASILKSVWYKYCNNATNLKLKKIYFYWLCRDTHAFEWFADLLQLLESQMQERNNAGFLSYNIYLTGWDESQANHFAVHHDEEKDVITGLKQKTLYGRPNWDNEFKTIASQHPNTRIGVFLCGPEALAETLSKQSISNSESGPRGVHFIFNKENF

[9] = molecular target: NADPH oxidase 4 (Homo sapiens) (UniProt Q9NPH5); test: NOX4-dependent H2O2 signal modulators, primary screen, NOX inhibitor project, cell-based, HEK293-NOX4, tetracycline-induced, Amplex Red fluorescence (AID 1160); settings: 45 min, higher = more signal, called active from +8 up or from −8 down
NADPH oxidase 4 (Homo sapiens), sequence (Q9NPH5 whole entry, looked up): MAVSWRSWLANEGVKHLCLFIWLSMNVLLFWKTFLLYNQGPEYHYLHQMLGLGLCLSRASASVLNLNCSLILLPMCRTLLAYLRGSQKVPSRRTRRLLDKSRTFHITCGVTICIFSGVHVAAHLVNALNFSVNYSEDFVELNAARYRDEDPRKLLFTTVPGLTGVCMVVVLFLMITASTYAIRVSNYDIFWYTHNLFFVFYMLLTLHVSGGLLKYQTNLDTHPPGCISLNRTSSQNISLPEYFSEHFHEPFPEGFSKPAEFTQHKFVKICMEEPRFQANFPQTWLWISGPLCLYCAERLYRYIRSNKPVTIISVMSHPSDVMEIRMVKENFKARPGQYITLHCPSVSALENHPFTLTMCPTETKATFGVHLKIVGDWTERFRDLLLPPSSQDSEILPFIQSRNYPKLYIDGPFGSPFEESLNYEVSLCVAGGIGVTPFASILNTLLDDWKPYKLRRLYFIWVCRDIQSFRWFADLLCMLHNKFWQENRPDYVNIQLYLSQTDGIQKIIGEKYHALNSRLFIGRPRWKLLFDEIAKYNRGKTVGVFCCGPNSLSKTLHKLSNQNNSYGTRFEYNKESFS

[10] = molecular target: NADPH oxidase 5 (Homo sapiens) (UniProt Q96PH1); test: NOX5-dependent H2O2 signal modulators, primary screen, NOX inhibitor project, cell-based, HEK293-NOX5, Amplex Red fluorescence (AID 1161); settings: HEK293-NOX5, ionomycin, 45 min, higher = more signal
NADPH oxidase 5 (Homo sapiens), sequence (Q96PH1 whole entry, looked up): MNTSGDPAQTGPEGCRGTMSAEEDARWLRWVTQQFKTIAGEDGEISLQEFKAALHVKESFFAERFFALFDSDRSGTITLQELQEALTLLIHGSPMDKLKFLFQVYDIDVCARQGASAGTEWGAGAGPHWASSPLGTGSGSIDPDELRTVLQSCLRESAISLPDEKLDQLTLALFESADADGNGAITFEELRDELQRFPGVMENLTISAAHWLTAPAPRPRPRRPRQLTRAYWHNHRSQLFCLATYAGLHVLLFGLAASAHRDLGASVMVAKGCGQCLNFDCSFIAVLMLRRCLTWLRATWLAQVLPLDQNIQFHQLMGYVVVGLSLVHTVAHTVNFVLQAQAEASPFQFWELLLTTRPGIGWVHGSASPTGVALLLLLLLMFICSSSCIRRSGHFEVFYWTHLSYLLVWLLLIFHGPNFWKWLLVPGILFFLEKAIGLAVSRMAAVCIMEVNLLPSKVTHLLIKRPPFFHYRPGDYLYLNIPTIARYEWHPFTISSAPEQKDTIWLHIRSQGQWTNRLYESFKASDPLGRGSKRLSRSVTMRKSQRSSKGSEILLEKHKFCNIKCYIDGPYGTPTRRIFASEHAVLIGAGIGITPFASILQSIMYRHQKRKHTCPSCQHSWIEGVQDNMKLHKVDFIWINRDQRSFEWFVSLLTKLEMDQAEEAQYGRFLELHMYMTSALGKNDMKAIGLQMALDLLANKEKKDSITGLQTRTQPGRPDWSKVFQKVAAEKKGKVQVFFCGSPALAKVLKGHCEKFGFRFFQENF

[11] = A549 cell viability effects, profiling panel, calcein-AM fluorescence, 48 h, basal (AID 1162); settings: higher = more signal; also: test concentration not given here
[12] = adipocyte viability effects, profiling panel, cell-based, 3T3-L1 adipocytes, calcein-AM fluorescence, 48 h, basal (AID 1163); settings: 3T3-L1 adipocytes viability, higher = more signal; also: test concentration not given here
[13] = HepG2 cell viability effects, profiling panel, calcein-AM fluorescence, 48 h, basal (AID 1164); settings: higher = more signal; also: test concentration not given here
[14] = MM1S cell viability effects, profiling panel, calcein-AM fluorescence, 48 h, basal (AID 1165); settings: higher = more signal;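 also: viability of MM1S multiple myeloma cells under basal unstimulated conditions; test concentration not given here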
[15] = basal RPMI8226 viability, no added stimulus, profiling panel, cell-based, calcein-AM fluorescence, 48 h, PK04 Diversity Set (AID 1166); settings: RPMI8226 myeloma viability, higher = more signal;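 also: cells grown under basal conditions without added stimulus; test concentration not given here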
[16] = basal HepG2 mitochondrial membrane potential changes, profiling panel, cell-based, JC-1 fluorescence, 24 h, 100 nL compound (AID 1167); settings: higher = more signal; also: test concentration not given here
[17] = basal 3T3-L1 adipocyte mitochondrial potential changes, profiling panel, cell-based, JC-1 fluorescence, 3T3-L1 adipocytes, 24 h, 100 nL compound (AID 1168); settings: JC-1 mitochondrial fluorescence, higher = more signal, called active from +8 up or from −8 down; also: test concentration not given here
[18] = basal RPMI8226 mitochondrial membrane potential changes, profiling panel, cell-based, JC-1 fluorescence, 24 h, 100 nL compound (AID 1169); settings: RPMI8226 myeloma, JC-1 mitochondrial potential fluorescence, higher = more signal; also: test concentration not given here
[19] = basal MM1S mitochondrial membrane potential changes, profiling panel, cell-based, JC-1 fluorescence, 24 h, 100 nL compound (AID 1170); settings: higher = more signal; also: test concentration not given here
[20] = A549 lung cancer cell viability effects, profiling panel, resazurin fluorescence, 24 h, PK04 Diversity Set (AID 1171); settings: higher = more signal, called active from +8 up or from −8 down; also: test concentration not given here

C[C@]1(C(=O)NCCN2CCOCC2)c2ccccc2C(=O)N(Cc2ccc(OC(F)(F)F)cc2)[C@H]1c1ccc(CO)cc1
z-score [1]: 0.0793 (inactive) | composite z-score [2]: -0.0523 | z-score [3]: 6.9 (inactive) | z-score [4]: 0.621 (inactive) | z-score [5]: 3.05 (inactive) | z-score [6]: 0.327 (inactive) | z-score [7]: -0.173 | z-score [8]: 0.752 (inactive) | z-score [9]: 1.19 (inactive) | z-score [10]: 0.0149 | z-score [11]: 0.742 | z-score [12]: -0.352 | z-score [13]: 0.342 | z-score [14]: -0.285 | z-score [15]: 0.0667 | z-score [16]: 3.08 | z-score [17]: -0.446 (inactive) | z-score [18]: -0.275 | z-score [19]: -0.609 | z-score [20]: 0.354 (inactive)

O=C1c2ccccc2[C@](Cc2ccccc2I)(C(=O)NCCN2CCOCC2)[C@H](c2ccc(CO)cc2)N1Cc1ccccc1
z-score [1]: -0.381 (inactive) | composite z-score [2]: 0.641 | z-score [3]: 4.18 (inactive) | z-score [4]: 0.815 (inactive) | z-score [5]: -0.188 (inactive) | z-score [6]: 0.352 (inactive) | z-score [7]: -0.0041 | z-score [8]: 0.744 (inactive) | z-score [9]: 0.91 (inactive) | z-score [10]: 0.665 | z-score [11]: -0.0426 | z-score [12]: 0.193 | z-score [13]: 1.14 | z-score [14]: 0.211 | z-score [15]: -0.347 | z-score [16]: 0.642 | z-score [17]: 0.421 (inactive) | z-score [18]: 0.231 | z-score [19]: -0.462 | z-score [20]: 0.0188 (inactive)

COC(=O)[C@@]1(Cc2ccccc2)[C@H]2c3cc(C(=O)N4CCCC4)n(Cc4ccsc4Br)c3C[C@H]2CN1C(=O)c1ccccc1
z-score [1]: -1.82 (inactive) | composite z-score [2]: 0.451 | z-score [3]: 7 (inactive) | z-score [4]: 1.07 (inactive) | z-score [5]: 1.04 (inactive) | z-score [6]: 1.03 (inactive) | z-score [7]: -0.215 | z-score [8]: 0.0188 (inactive) | z-score [9]: 0.707 (inactive) | z-score [10]: -2.92 | z-score [11]: -0.991 | z-score [12]: 0.213 | z-score [13]: -0.248 | z-score [14]: -1.54 | z-score [15]: -3.59 | z-score [16]: 1.6 | z-score [17]: -0.205 (inactive) | z-score [18]: -0.804 | z-score [19]: -1.23 | z-score [20]: -0.9 (inactive)

O=C(O)[C@]1(Cc2ccccc2)N=C(c2ccc(OCCCO)cc2)O[C@@H]1c1ccccc1
z-score [1]: 0.585 (inactive) | composite z-score [2]: 0.104 | z-score [3]: 5.03 (inactive) | z-score [4]: -0.125 (inactive) | z-score [5]: -1.2 (inactive) | z-score [6]: 0.0743 (inactive) | z-score [7]: -0.174 | z-score [8]: 0.26 (inactive) | z-score [9]: 0.674 (inactive) | z-score [10]: 0.914 | z-score [11]: 1.07 | z-score [12]: -1.44 | z-score [13]: 0.493 | z-score [14]: 0.427 | z-score [15]: 0.261 | z-score [16]: -0.121 | z-score [17]: 0.766 (inactive) | z-score [18]: -0.833 | z-score [19]: -0.38 | z-score [20]: 0.455 (inactive)

From PubChem BioAssay
